Laboratory results as given in PubChem BioAssay (EPA / NIEHS).
Inconclusive results are not listed. The source made the active and inactive calls. Rule for the calls: active = hit-call score of the fitted dose curve at least 0.9, where 1 is the maximum; inconclusive = response in the unintended direction; inactive = score below 0.9.

Experiments:
[1] = biological target: human Serotonin, 5-Hydroxytryptamine Receptor 7 (5HT7), HTR7 (gene 3363) (UniProt P34969); assay: NVS_GPCR_h5HT7: NovaScreen (NVS) G Protein-Coupled Receptor Assay for human Serotonin, 5-Hydroxytryptamine Receptor 7 (5HT7) (AID 2283255);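 note: hits reduce specific radioligand binding relative to DMSO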
Chain of human Serotonin, 5-Hydroxytryptamine Receptor 7 (5HT7), HTR7 (gene 3363) (P34969 whole entry, looked up): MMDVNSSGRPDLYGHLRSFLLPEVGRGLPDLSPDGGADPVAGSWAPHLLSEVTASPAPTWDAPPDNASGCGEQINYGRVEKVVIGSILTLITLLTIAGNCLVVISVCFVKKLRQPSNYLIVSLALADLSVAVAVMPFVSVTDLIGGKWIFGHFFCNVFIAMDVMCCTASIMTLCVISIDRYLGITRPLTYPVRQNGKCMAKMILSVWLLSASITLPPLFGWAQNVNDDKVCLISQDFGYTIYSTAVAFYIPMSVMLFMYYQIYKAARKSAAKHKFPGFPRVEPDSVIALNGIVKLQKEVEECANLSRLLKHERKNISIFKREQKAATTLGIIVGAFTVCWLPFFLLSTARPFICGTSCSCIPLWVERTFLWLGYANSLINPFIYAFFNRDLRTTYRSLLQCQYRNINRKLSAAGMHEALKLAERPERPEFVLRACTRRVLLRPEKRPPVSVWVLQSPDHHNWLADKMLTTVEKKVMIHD
Outline: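 Radioligand displacement on membranes from CHO cells expressing human 5HT7, 1 h incubation, filter-based scintillation counting. Primary screen used a single 25 uM concentration in duplicate; actives were followed up in concentration series.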

[2] = biological target: human Adenosine A2a Receptor (AdoRA2a), ADORA2A (gene 135) (UniProt P29274); assay: NVS_GPCR_hAdoRA2a: NovaScreen (NVS) G Protein-Coupled Receptor Assay for human Adenosine A2a Receptor (AdoRA2a) (AID 2283256)
Chain of human Adenosine A2a Receptor (AdoRA2a), ADORA2A (gene 135) (P29274 whole entry, looked up): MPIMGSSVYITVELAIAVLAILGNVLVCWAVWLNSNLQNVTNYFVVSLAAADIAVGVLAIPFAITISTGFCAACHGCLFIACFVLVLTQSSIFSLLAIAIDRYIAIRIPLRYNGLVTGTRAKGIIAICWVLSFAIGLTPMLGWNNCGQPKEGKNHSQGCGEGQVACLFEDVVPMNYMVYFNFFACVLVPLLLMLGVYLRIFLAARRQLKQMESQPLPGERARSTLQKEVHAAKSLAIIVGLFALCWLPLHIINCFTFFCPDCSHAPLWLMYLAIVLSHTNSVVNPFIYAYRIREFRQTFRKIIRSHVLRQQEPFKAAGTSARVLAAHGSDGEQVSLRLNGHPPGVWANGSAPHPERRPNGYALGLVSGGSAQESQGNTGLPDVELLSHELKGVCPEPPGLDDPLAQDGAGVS
Outline: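 Radioligand displacement on HEK293-derived membrane protein, cell-free; filter-based scintillation counting 1.5 hours after dosing, loss of signal vs DMSO. Single-point duplicate screen at 25 uM, actives retested in concentration series.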

[3] = biological target: human Adrenergic, Alpha 2c Receptor (Adra2C), ADRA2C (gene 152) (UniProt P18825); assay: NVS_GPCR_hAdra2C: NovaScreen (NVS) G Protein-Coupled Receptor Assay for human Adrenergic, Alpha 2c Receptor (Adra2C) (AID 2283259)
Chain of human Adrenergic, Alpha 2c Receptor (Adra2C), ADRA2C (gene 152) (P18825 whole entry, looked up): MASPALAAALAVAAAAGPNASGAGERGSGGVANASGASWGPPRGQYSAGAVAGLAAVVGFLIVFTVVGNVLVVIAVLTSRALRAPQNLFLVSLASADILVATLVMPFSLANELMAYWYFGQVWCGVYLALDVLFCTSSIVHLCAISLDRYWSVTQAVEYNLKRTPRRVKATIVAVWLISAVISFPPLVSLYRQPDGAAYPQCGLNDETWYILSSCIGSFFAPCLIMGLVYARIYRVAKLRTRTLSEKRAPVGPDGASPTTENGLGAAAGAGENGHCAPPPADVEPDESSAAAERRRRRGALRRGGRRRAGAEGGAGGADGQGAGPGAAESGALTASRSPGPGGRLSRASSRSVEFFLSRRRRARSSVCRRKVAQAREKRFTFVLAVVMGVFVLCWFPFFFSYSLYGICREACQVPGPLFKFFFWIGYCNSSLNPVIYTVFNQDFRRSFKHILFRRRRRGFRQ
Outline: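 Radioligand binding on Sf9-expressed receptor membranes, 1 h after chemical dosing, filter-based scintillation read-out. Loss of binding fitted positively versus DMSO; primary duplicate screen at 25 uM, actives retested in concentration series.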

[4] = biological target: human Dopamine Receptor D2 (DRD2), DRD2 (gene 1813) (UniProt P14416); assay: NVS_GPCR_hDRD2s: NovaScreen (NVS) G Protein-Coupled Receptor Assay for human Dopamine Receptor D2 (DRD2) (AID 2283266)
Chain of human Dopamine Receptor D2 (DRD2), DRD2 (gene 1813) (P14416 whole entry, looked up): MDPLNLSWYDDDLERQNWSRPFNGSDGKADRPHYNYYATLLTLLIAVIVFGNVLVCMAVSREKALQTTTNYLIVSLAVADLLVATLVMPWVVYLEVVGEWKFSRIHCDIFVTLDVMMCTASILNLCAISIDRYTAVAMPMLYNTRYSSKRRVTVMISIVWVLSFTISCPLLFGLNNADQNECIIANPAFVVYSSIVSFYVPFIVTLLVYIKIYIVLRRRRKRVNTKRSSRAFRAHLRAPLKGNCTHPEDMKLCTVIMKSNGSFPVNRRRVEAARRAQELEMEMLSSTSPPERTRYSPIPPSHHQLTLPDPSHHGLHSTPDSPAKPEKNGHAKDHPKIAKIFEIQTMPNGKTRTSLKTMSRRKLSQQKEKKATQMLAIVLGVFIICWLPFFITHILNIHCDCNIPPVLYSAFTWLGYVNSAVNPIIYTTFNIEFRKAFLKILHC
Outline: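 Radioligand displacement used human DRD2 membranes extracted from CHO cells and was read by filter-based scintillation counting after 1.5 hours. Primary screening was in duplicate at 25 uM. Loss of signal versus DMSO was fitted, with concentration series in follow-up.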

[5] = biological target: D(1A) dopamine receptor (Homo sapiens) (UniProt P21728); assay: NVS_GPCR_hDRD1: NovaScreen (NVS) G Protein-Coupled Receptor Assay for human Dopamine Receptor D1 (DRD1) (AID 2283269)
Chain of D(1A) dopamine receptor (Homo sapiens) (P21728 whole entry, looked up): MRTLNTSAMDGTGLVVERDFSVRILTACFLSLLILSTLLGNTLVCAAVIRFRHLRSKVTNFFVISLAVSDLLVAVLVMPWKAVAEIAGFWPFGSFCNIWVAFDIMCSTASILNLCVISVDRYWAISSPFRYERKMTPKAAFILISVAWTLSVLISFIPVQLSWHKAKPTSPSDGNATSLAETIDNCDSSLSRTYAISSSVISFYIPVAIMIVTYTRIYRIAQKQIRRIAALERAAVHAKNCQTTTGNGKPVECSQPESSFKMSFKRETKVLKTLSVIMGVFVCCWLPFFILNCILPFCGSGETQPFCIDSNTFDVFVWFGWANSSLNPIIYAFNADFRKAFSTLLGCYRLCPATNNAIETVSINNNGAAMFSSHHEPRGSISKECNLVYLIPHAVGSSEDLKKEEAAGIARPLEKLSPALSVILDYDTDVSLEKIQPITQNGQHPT
Outline: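 Radioligand displacement binding on membranes/protein extracted from HEK293 expressing human D1, cell-free; read 1 h after dosing by filter-based scintillation counting. Primary screen in duplicate at 25 uM, actives followed up in concentration series; signal loss versus DMSO baseline.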

[6] = biological target: human Serotonin, 5-Hydroxytryptamine Receptor 2A (5HT2A), HTR2A (gene 3356) (UniProt P28223); assay: NVS_GPCR_h5HT2A: NovaScreen (NVS) G Protein-Coupled Receptor Assay for human Serotonin, 5-Hydroxytryptamine Receptor 2A (5HT2A) (AID 2283249)
Chain of human Serotonin, 5-Hydroxytryptamine Receptor 2A (5HT2A), HTR2A (gene 3356) (P28223 whole entry, looked up): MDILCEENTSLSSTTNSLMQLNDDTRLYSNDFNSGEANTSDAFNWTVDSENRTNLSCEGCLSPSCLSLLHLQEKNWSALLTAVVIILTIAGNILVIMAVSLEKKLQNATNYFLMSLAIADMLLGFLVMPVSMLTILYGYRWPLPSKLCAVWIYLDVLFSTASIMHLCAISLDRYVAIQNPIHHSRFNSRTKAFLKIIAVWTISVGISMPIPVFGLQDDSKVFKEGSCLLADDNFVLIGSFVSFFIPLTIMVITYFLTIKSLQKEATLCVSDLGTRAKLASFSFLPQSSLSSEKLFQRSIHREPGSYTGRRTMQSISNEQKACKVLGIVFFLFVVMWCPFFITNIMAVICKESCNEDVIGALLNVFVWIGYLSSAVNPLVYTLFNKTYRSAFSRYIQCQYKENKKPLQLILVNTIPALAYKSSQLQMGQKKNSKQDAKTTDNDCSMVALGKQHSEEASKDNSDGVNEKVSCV
Outline: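 Human cortex membranes, cell-free radioligand binding; filter-based scintillation read 1.5 h after dosing. Duplicate screen at 25 uM first; displacement of specific binding (loss of signal) versus DMSO.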

[7] = tested on: guinea pig Muscarinic, Peripheral (Mperiperal) Receptor, Non-selective Binding, gene 100379235; assay: NVS_GPCR_gMPeripheral_NonSelective: NovaScreen (NVS) G Protein-Coupled Receptor Assay for guinea pig Muscarinic, Peripheral (Mperiperal) Receptor, Non-selective Binding (AID 2283250)
Outline: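 Guinea pig bladder membranes, radioligand binding read 1 h after dosing by filter scintillation counting; loss of signal vs DMSO. Primary duplicate screen at 25 uM, then concentration-response up to 50 uM.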

[8] = biological target: human Serotonin, 5-Hydroxytryptamine Receptor 5A (5HT5A), HTR5A (gene 3361) (UniProt P47898); assay: NVS_GPCR_h5HT5A: NovaScreen (NVS) G Protein-Coupled Receptor Assay for human Serotonin, 5-Hydroxytryptamine Receptor 5A (5HT5A) (AID 2283251)
Chain of human Serotonin, 5-Hydroxytryptamine Receptor 5A (5HT5A), HTR5A (gene 3361) (P47898 whole entry, looked up): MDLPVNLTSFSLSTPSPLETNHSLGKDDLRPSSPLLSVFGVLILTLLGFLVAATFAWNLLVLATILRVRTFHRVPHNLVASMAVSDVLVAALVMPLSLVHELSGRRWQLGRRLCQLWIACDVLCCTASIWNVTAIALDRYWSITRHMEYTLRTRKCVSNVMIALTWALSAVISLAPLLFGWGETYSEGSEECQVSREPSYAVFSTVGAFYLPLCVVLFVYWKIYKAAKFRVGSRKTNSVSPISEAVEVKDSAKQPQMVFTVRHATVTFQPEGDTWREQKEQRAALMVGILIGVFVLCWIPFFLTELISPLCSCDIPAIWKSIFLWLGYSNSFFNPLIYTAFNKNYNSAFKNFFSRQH
Outline: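 Cell-free radioligand displacement binding on HEK293-derived membrane protein, 1 h incubation, filter-based scintillation counting. Primary screen in duplicate at 25 uM, actives followed in concentration series; loss of signal fitted versus DMSO.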

[9] = biological target: guinea pig Opioid, Kappa 1 Receptor (OpiateK), OPRK1 (gene 100135587) (UniProt P41144); assay: NVS_GPCR_gOpiateK: NovaScreen (NVS) G Protein-Coupled Receptor Assay for guinea pig Opioid, Kappa 1 Receptor (OpiateK) (AID 2283252);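 note: radioligand displacement from kappa opioid receptor in guinea pig cerebellar membranes; active means reduced radioligand binding relative to DMSO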
Chain of guinea pig Opioid, Kappa 1 Receptor (OpiateK), OPRK1 (gene 100135587) (P41144 whole entry, looked up): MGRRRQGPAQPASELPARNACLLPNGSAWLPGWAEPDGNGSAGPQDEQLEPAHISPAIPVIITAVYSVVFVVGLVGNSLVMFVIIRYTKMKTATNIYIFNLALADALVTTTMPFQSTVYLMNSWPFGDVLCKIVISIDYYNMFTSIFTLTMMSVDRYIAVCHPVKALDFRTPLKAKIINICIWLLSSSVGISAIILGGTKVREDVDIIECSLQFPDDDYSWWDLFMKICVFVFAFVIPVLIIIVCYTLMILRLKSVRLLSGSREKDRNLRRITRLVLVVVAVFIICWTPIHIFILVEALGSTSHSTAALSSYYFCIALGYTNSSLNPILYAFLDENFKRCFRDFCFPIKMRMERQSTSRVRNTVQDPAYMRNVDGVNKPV
Outline: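 Guinea pig cerebellar membranes were incubated with a radioligand for 2 h after compound addition; bound radioactivity was read by filter-based scintillation counting. Loss of specific binding relative to DMSO baseline defined activity; primary screen at 25 uM in duplicate.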

[10] = biological target: human Serotonin, 5-Hydroxytryptamine Receptor 6 (5HT6), HTR6 (gene 3362) (UniProt P50406); assay: NVS_GPCR_h5HT6: NovaScreen (NVS) G Protein-Coupled Receptor Assay for human Serotonin, 5-Hydroxytryptamine Receptor 6 (5HT6) (AID 2283253)
Outline: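 Radioligand binding to 5HT6 in HEK293-derived membranes, cell-free, 1 h after dosing; bound ligand measured by filter-based scintillation counting. Primary screen in duplicate at 25 uM; actives retested in concentration series.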

[11] = biological target: human Adrenergic, Alpha 2A Receptor (Adra2A), ADRA2A (gene 150) (UniProt P08913); assay: NVS_GPCR_hAdra2A: NovaScreen (NVS) G Protein-Coupled Receptor Assay for human Adrenergic, Alpha 2A Receptor (Adra2A) (AID 2283257)
Chain of human Adrenergic, Alpha 2A Receptor (Adra2A), ADRA2A (gene 150) (P08913 whole entry, looked up): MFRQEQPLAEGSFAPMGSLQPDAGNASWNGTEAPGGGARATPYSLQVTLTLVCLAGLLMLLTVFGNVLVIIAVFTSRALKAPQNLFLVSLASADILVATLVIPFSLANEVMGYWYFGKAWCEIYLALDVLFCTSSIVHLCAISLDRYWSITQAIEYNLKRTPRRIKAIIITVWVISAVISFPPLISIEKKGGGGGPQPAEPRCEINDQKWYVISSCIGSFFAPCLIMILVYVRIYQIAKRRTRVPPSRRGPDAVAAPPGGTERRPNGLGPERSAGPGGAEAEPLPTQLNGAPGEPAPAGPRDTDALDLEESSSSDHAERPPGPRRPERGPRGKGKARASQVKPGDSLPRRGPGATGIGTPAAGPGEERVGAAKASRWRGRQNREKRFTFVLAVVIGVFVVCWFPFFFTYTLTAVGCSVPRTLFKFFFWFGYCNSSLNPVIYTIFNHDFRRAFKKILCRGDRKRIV
Outline: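 Radioligand filter-binding was run on HT29-derived membranes, cell-free, read by scintillation counting 1 h after dosing. Primary screening was in duplicate at 25 uM, with concentration series in follow-up. Loss of signal versus DMSO indicates displacement.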

[12] = biological target: human Adrenergic, Beta 3 Receptor (Adrb3), ADRB3 (gene 155) (UniProt P13945); assay: NVS_GPCR_hAdrb3: NovaScreen (NVS) G Protein-Coupled Receptor Assay for human Adrenergic, Beta 3 Receptor (Adrb3) (AID 2283262)
Chain of human Adrenergic, Beta 3 Receptor (Adrb3), ADRB3 (gene 155) (P13945 whole entry, looked up): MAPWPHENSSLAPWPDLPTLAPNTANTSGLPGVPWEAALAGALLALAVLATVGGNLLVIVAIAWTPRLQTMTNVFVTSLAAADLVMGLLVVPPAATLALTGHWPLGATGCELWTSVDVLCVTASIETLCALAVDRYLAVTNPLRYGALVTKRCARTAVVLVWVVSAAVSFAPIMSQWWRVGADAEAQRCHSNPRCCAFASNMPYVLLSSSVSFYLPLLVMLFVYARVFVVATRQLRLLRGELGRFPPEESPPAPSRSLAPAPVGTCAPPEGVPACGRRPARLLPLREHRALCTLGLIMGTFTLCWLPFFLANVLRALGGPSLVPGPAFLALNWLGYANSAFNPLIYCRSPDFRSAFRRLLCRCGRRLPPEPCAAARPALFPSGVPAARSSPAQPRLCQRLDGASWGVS
Outline: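 Membranes from SK-N-MC cells pretreated with isoproterenol and 8-bromo-cAMP were used in a radioligand competitive displacement binding assay. Binding was read by filter-based scintillation counting 1 hour after dosing. Primary screening was in duplicate at 25 uM, with concentration series in follow-up.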

[13] = biological target: human Histamine 1 Receptor (H1), HRH1 (gene 3269) (UniProt P35367); assay: NVS_GPCR_hH1: NovaScreen (NVS) G Protein-Coupled Receptor Assay for human Histamine 1 Receptor (H1) (AID 2283268)
Chain of human Histamine 1 Receptor (H1), HRH1 (gene 3269) (P35367 whole entry, looked up): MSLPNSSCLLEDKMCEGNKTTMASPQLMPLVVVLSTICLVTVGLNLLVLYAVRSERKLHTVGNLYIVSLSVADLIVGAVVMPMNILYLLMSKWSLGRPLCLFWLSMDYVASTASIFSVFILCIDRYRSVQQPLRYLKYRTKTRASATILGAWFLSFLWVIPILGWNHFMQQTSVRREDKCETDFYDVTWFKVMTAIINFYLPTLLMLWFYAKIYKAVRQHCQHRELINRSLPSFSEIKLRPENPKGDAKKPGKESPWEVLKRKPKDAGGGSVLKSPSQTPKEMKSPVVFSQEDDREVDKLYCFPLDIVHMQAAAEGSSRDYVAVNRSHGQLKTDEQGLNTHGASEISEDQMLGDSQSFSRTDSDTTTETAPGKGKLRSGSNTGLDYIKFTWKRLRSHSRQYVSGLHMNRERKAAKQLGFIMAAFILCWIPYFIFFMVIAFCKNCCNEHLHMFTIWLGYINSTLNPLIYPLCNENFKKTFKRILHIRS
Outline: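 Cell-free radioligand displacement at human H1 receptor, 1 h, filter scintillation counting; primary screen 25 uM in duplicate, hits in concentration series; loss of binding fitted vs DMSO.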

[14] = biological target: human Adenosine A1 Receptor (AdoRA1), ADORA1 (gene 134) (UniProt P30542); assay: NVS_GPCR_hAdoRA1: NovaScreen (NVS) G Protein-Coupled Receptor Assay for human Adenosine A1 Receptor (AdoRA1) (AID 2283254)
Outline: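 Radioligand binding was run on human cortical membranes, cell-free, with filter-based scintillation counting 1 h after dosing. The primary screen was duplicate at 25 uM, followed by concentration series. Signal loss versus DMSO was fitted positive-direction.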

[15] = biological target: human Adrenergic, Beta 1 Receptor (Adrb1), ADRB1 (gene 153) (UniProt P08588); assay: NVS_GPCR_hAdrb1: NovaScreen (NVS) G Protein-Coupled Receptor Assay for human Adrenergic, Beta 1 Receptor (Adrb1) (AID 2283258)
Outline: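 Cell-free radioligand displacement on receptor from human neuroepithelioma cells; 2 h after dosing, filter-based scintillation counting. Primary screen in duplicate at 25 uM, actives retested in concentration series; loss of signal vs DMSO baseline.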

[16] = biological target: Beta-2 adrenergic receptor (Homo sapiens) (UniProt P07550); assay: NVS_GPCR_hAdrb2: NovaScreen (NVS) G Protein-Coupled Receptor Assay for human Adrenergic, Beta 2 Receptor (Adrb2) (AID 2283261)
Outline: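 Filter-based radioligand binding using receptor prepared from CHO cells, 1 h incubation, scintillation counting. Primary screen in duplicate at 25 uM, actives retested in concentration series; loss of binding relative to DMSO.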

[17] = biological target: Type-1 angiotensin II receptor (Homo sapiens) (UniProt P30556); assay: NVS_GPCR_hAT1: NovaScreen (NVS) G Protein-Coupled Receptor Assay for human Angiotensin II receptor type 1 (AT1) (AID 2283263)
Outline: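 Membranes from KAN-TS cells; radioligand competitive displacement, 3 h, filtration and scintillation counting. Single-point duplicate screen at 25 uM, then concentration-response up to 50 uM for hits; loss of signal fitted versus DMSO.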

[18] = biological target: human Dopamine Receptor D4.4 (DRD4.4), DRD4 (gene 1815) (UniProt P21917); assay: NVS_GPCR_hDRD4.4: NovaScreen (NVS) G Protein-Coupled Receptor Assay for human Dopamine Receptor D4.4 (DRD4.4) (AID 2283264)
Outline: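 Radioligand displacement on human DRD4.4 from CHO-derived membranes, 1 hour incubation, bound counts read by filtration and scintillation. Primary screen in duplicate at 25 uM; actives followed up in concentration series.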

[19] = biological target: human Endothelin Receptor Type A (ETA), EDNRA (gene 1909) (UniProt P25101); assay: NVS_GPCR_hETA: NovaScreen (NVS) G Protein-Coupled Receptor Assay for human Endothelin Receptor Type A (ETA) (AID 2283265)
Outline: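 Cell-free radioligand displacement using SH-SY5Y-derived protein, 3 h incubation, filter-based scintillation counting. Primary screen in duplicate at 25 uM; actives then run in concentration-response up to 50 uM; loss of binding fitted versus DMSO.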

Q: CC(C)(C)CC(C)(C)c1ccc(O)cc1 was tested. Which AC50 [1] did it give?
A: 34.1 µM (active)

Q: What about the outcome [2] of the same compound?
A: inactive

Q: What about the AC50 [3] of the same compound?
A: 25 µM (active)

Q: Which outcome [4] does the source give for CCOP(=S)(OCC)SCSP(=S)(OCC)OCC here?
A: inactive

Q: CCOC(=O)/C=C(C)/C=C/C[C@@H](C)CCCC(C)C was tested. Which AC50 [5] did it give?
A: 32.1 µM (active)

Q: Which results are given for CCC(=O)C(CC(C)N(C)C)(c1ccccc1)c1ccccc1 (stereo not drawn)?
A: AC50 [6]: 5.61 µM (active); AC50 [7]: 7.94 µM (active); AC50 [8]: 6.69 µM (active); AC50 [9]: 1.42 µM (active); AC50 [10]: 18.1 µM (active); AC50 [1]: 3.59 µM (active); AC50 [11]: 16 µM (active); outcome [3]: inactive; outcome [12]: inactive; AC50 [4]: 5.6 µM (active); AC50 [13]: 7.25 µM (active)

Q: With O=C(O)C(F)(F)C(F)(F)C(F)(F)C(F)(F)C(F)(F)C(F)(F)C(F)(F)C(F)(F)C(F)(F)C(F)(F)F as the compound, how does the outcome [8] read?
A: inactive

Q: What about the AC50 [1] of the same compound?
A: 12.9 µM (active)

Q: What about the AC50 [2] of the same compound?
A: 2.43 µM (active)

Q: What about the AC50 [3] of the same compound?
A: 4.5 µM (active)

Q: And the AC50 [4]?
A: 11 µM (active)

Q: What about the outcome [5] of the same compound?
A: inactive

Q: How did the outcome [1] turn out when CCOP(=S)(OCC)Oc1nc(Cl)c(Cl)cc1Cl was run?
A: inactive

Q: Which results are given for CC(=O)[O][Hg][c]1ccccc1?
A: AC50 [6]: 19.1 µM (active); AC50 [7]: 6 µM (active); AC50 [8]: 0.791 µM (active); AC50 [9]: 31.4 µM (active); AC50 [10]: 1.32 µM (active); AC50 [14]: 25 µM (active); AC50 [1]: 0.577 µM (active); AC50 [2]: 6.98 µM (active); AC50 [11]: 20.1 µM (active); AC50 [15]: 0.993 µM (active); AC50 [3]: 0.252 µM (active); AC50 [16]: 0.934 µM (active); AC50 [12]: 6.02 µM (active); AC50 [17]: 15.1 µM (active); AC50 [18]: 0.794 µM (active); AC50 [19]: 1.07 µM (active); AC50 [4]: 0.428 µM (active); AC50 [13]: 1.18 µM (active); AC50 [5]: 0.104 µM (active)

Q: COS(=O)(=O)c1ccc(C)cc1 was tested. Which outcome [2] did it give?
A: inactive
